In the library only some 1.4% were active in any assay of this set; here they are far more common.
USP1-UAF1 inh – USP1/UAF1 (human) deubiquitinase inhibition. O94782. recombinant USP1/UAF1, Ub-Rhodamine cleavage fluorescence. Potency, µM (series often up to 57.1 µM), usual class: inhibitors. 0.23% of 390,000 active. AID 743255; further: nearly all actives have a fitted effect of over 60% in size
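USP1/UAF1 complex (1 nM) preincubated 15 min at room temperature with compound, then Ub-Rho substrate (150 nM final) added. Kinetic fluorescence at 480/540 nm over 6 reads at 60 s intervals; 50 mM HEPES pH 7.8, 0.5 mM EDTA, 0.1 mg/ml BSA, 1 mM TCEP, 0.01% Tween-20.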
EPAC2 antagonist – EPAC2 (human) antagonism | 0.18% of 360,000 active | Potency, µM (titrated, usually from 114 µM), hits mostly inhibitors | EPAC2 GEF exchange of Rap1B-BODIPY-GDP, fluorescence | Q8WZA2; further: nearly all actives have a fitted effect of over 45% in size
BRCA1 expr act – BRCA1 expression activation; 1.1% of 380,000 active; Potency, µM (highest dose often 46.1 µM), most hits filed as activators; MCF7-BRCA1-FFLuc reporter, luminescence, 48 h; response scale: scaled: vehicle 0%, 10 µM genistein 100%; further: nearly all actives have a fitted effect of over 80% in size
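Luminescence from a BRCA1-driven firefly luciferase in MCF7 cells was the read-out, taken 15 min after substrate addition following 48 h compound exposure at 37 °C. Data were normalized to a 10 microM genistein control and DMSO vehicle.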
EPAC2 agonist – EPAC2 (human) agonism | Q8WZA2 | EPAC2 activation, biochemical qHTS; response scale: 100% = 6.5 mM cAMP response | Potency, µM (doses to about 154 µM), most hits filed as activators | 0.079% of 360,000 active | AID 720711; further: nearly all actives have a fitted effect of over 50% in size
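Each well held 100 nM EPAC2, 250 nM RAP1B-BODIPY-GDP and 50 uM GDP. Fluorescence, read at 5-min intervals to 30 min, was referenced to a 6.5 mM cAMP positive control.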
EPAC1 ag – activates human EPAC1 exchange factor; O95398; EPAC1 agonist qHTS, biochemical assay; response scale: 100% = response to 6.5 mM cAMP; Potency, µM (doses to about 154 µM), most hits filed as activators; 0.073% of 360,000 active; AID 720707; further: nearly all actives have a fitted effect of over 60% in size
Target sequence (O95398 whole entry, looked up): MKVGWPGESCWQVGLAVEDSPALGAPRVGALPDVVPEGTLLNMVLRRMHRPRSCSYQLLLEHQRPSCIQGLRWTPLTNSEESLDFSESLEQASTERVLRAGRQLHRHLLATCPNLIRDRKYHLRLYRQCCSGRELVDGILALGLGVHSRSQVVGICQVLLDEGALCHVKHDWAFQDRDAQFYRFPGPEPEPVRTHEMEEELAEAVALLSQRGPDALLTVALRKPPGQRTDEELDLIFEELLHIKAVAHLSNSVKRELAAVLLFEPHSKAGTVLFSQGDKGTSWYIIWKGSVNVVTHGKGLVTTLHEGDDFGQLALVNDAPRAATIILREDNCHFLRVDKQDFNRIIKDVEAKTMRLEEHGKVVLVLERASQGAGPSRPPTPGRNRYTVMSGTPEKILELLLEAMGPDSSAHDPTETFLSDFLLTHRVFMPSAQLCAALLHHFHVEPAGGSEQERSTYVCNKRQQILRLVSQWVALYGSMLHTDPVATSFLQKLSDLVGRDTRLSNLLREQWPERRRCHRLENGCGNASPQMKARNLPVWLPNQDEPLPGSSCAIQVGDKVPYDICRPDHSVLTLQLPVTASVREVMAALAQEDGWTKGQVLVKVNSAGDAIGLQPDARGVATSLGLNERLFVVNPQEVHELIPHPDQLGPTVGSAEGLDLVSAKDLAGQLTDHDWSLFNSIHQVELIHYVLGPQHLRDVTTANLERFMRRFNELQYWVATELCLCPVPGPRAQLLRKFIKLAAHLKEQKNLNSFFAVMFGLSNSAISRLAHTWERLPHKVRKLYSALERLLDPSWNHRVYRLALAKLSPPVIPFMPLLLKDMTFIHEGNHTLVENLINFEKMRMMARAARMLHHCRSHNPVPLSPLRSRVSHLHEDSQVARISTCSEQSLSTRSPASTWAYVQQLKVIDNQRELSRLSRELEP
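EPAC1 100 nM, Rap1B–BODIPY-GDP 250 nM, unlabeled GDP 50 uM; compound titration; 5 min RT; kinetic read ex480/em540 at 5-min intervals ×30 min; data normalized to 6.5 mM cAMP agonist control.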
EPAC1 antagonist – EPAC1 (human) antagonism; EPAC1 GEF assay, Rap1b-BODIPY-GDP exchange fluorescence; 0.14% of 360,000 active; AID 720709; Potency, µM (doses to about 115 µM), hits mostly inhibitors; further: nearly all actives have a fitted effect of over 50% in size
Hits are given with their value; . = inactive; ? = inconclusive; / = no result shown; ! = a repeat was not active. The call rests on the fitted dose curve; in most records, active means well fitted curve in the direction sought with a large enough effect; inconclusive means small, poorly fitted or top-dose-only effect, or another doubt; inactive means no such curve, though single readings can be large; an effect the other way counts as inactive or inconclusive.

SMILES | USP1-UAF1 inh | EPAC2 antagonist | BRCA1 expr act | EPAC2 agonist | EPAC1 ag | EPAC1 antagonist
COc1ccc(S(=O)(=O)NCCc2sc(-c3ccccc3)nc2C)cc1OC | . | / | . | / | / | /
Cn1c(SCc2ccc(F)cc2)nnc1-c1ccccn1 | . | . | 4.47µM | . | . | .
O=C(NCC(c1ccc2c(c1)OCO2)N1CCN(c2ccccc2F)CC1)c1ccccc1F (stereo not given) | . | / | / | / | / | /
CN(C)c1ccc(Nc2ccc([N+](=O)[O-])cn2)cc1 | . | . | 3.2µM | . | . | .
CC(C)(C)c1ccc(-c2nnc(NC(=O)c3ccccc3)s2)cc1 | . | . | 3.2µM | . | . | .
CC(=Cc1ccccc1)C=C1SC(=S)N(CCCC(=O)Nc2ccc(C(=O)O)c(O)c2)C1=O | / | . | . | . | . | 50µM
Cc1cc2nc3c(=O)[nH]c(=O)[nH]c3nc2c([N+](=O)[O-])c1N | ? | . | . | . | 89µM | .
Cc1ccc(NC(=O)Cn2cc(S(=O)(=O)N3CCC(C)CC3)c3ccccc3c2=O)c(Br)c1 | . | / | . | / | / | /
Cc1cccc(C(=O)N=c2sccn2C)c1[N+](=O)[O-] | . | . | 5µM | . | . | .
C=CCn1c2ccccc2c(=O)c2cc(C#Cc3ccccn3)ccc21 | ? | . | 8.9µM | . | . | .
CCN(CC)/[N+]([O-])=N/OCOC(=O)c1ccccc1OC(C)=O | / | / | . | / | / | /
CCN(CC)CCCN(C(=O)c1cccs1)c1nc(-c2ccc(OC)cc2)cs1 | . | . | . | . | . | .
Cc1ccc2nc(-c3ccc(N=Nc4cc(S(=O)(=O)O)c5ccccc5c4O)cc3)sc2c1S(=O)(=O)O | / | / | . | / | / | /
O=C(Cn1nnc2ccccc21)Nc1ccc([N+](=O)[O-])cc1 | . | . | . | . | . | ?
Cc1ccc(NC(=O)Nc2cccc(F)c2)nc1 | . | . | 3.2µM | . | . | .
Cn1c(=O)oc2cc(S(=O)(=O)NC(CC(=O)O)c3cccc(Br)c3)ccc21 (stereo not given) | . | / | / | / | / | /
CC(C)OC(=O)c1ccc(NC(=O)c2cncc(Br)c2)cc1 | . | . | . | . | . | .
C/C(N)=C(/C#N)C(=O)COC(=O)c1cc(C)n(-c2ccc(F)cc2)c1C | . | . | 8.91µM | . | . | .
COC(=O)c1cccc(CN2C(=O)C(C)Sc3ccc(C)cc32)c1 (stereo not given) | / | ? | . | . | . | .
Cn1c(=NC(=O)CS(=O)(=O)c2ccccc2)sc2cc(F)ccc21 | . | . | 5µM | . | . | .
CN(C)C(=O)CSc1nnc(C23CC4CC(CC(C4)C2)C3)o1 | . | . | 10µM | . | . | .
COc1ccc(CNC(=O)C2CCN(c3nccs3)CC2)cc1 | . | . | . | . | . | .
COc1ccccc1C(=O)COC(=O)c1cc(=O)[nH]c2ccccc12 | . | . | . | . | . | .
C/C=C/C=C/C(=O)[C@@H]1[C@@H]([C@]2(C)OC(=O)C(C)=C2O)[C@H]2/C(=C(O)/C=C/C=C/C)C(=O)[C@]1(C)C(=O)C2(C)O (stereo not given in full) | ? | . | . | . | . | ?
COc1ccc(-c2csc(NC(=O)COC(=O)C3=COCCO3)n2)cc1 | . | . | 5.01µM | . | . | .
SMILES | USP1-UAF1 inh | EPAC2 antagonist | BRCA1 expr act | EPAC2 agonist | EPAC1 ag | EPAC1 antagonist
CC1(C(=O)NS(=O)(=O)c2cccc(OC(F)F)c2)CCN1C(=O)C1CCCCC1 (stereo not given) | / | . | . | . | . | .
Cc1ccc(S(=O)(=O)N2CCOCC2)cc1C(=O)Nc1ccc(N2CCCCCC2)cc1 | . | . | . | . | . | .
COc1cc(/C=C(/C#N)C(=O)Nc2ccccc2)ccc1OCc1ccc(C(=O)O)cc1 | ? | . | . | . | . | .
CC(=O)[C@]1(O)Cc2c(O)c3c(c(O)c2[C@@H](O[C@H]2C[C@H](N)[C@H](O)[C@H](C)O2)C1)C(=O)c1ccccc1C3=O | 28µM | . | . | 112µM | 100µM | .
Cc1ccsc1C(=O)OCC(=O)c1ccc[nH]1 | . | . | 5.6µM | . | . | .
CCOC(=O)c1cc2c(=Cc3ccc(N(C)C)cc3)c3ccccc3n2[n+]1C | 16µM | . | . | . | . | .
CCn1nccc1C(=O)Nc1ccc(Cl)cn1 | . | . | . | . | . | .
COc1cc(N(C(C)=O)c2ccc(O)cc2)c2ncccc2c1 | . | . | . | . | . | .
COC(=O)c1ccc(NC(=O)Cn2nnc3ccccc32)cc1 | . | . | 10µM | . | . | .
COc1ccc(CCNc2ncccc2C#N)cc1OC | . | . | 3.98µM | . | . | .
CCCCOc1ccc(C(=O)NC)cc1 | . | . | . | . | . | .
CC1=C(C(=O)N(C)C)CC(CC(=O)NCCN2CCOCC2)C(=O)N1Cc1ccc(C(C)(C)C)cc1 (stereo not given) | . | . | . | . | . | .
O=C(COc1ccc(Br)cc1F)NC1CC1 | . | . | . | . | . | .
Cc1cccc2nc(CSc3nc4ccccc4[nH]3)cn12 | . | . | ? | . | . | ?
Cc1cc(Sc2ccc(Cl)cc2)nc2ccccc12 | . | / | / | / | / | /
Cc1ccc2c(c1)c(/C=C/c1cc[n+](C)cc1)c(C)n2C | 22µM | . | . | ? | ? | .
CCOC(=O)c1sc(NC(=O)C(C)(C)C)cc1C | . | . | 3.2µM | . | . | .
CCOc1ccc(CCNC(=O)c2c(C)oc3ncnc(N4CCOCC4)c23)cc1 | . | / | / | / | / | /
Cn1c(=O)c(C#N)c(-c2ccc(F)cc2)c2cc(C(=O)c3cc(Cl)cc(Cl)c3O)cnc21 | . | 50µM | . | . | . | ?
Cc1nc(-c2ccc(C(=O)Nc3ccccc3F)cc2)cs1 | . | . | 10µM | . | . | .
COCCNC(=O)C1CCCN(C(=O)c2cccnc2Oc2ccccc2)CC1 (stereo not given) | / | . | . | . | . | .
COC(=O)c1ccc(COC(=O)c2ccc(SC)cc2OC)cc1 | . | . | 8.9µM | . | . | .
O=C(/C=C/c1ccco1)Nc1nc(-c2ccccc2)cs1 | . | . | 8.9µM | . | . | .
O=C(Nc1cccnc1)Nc1cc(Cl)cc(Cl)c1 | . | . | . | . | . | .
COc1cccc2c1C(=O)c1c(O)c3c(c(O)c1C2=O)C[C@@](O)(C(C)=O)C[C@@H]3O[C@H]1C[C@H](N)[C@H](O)[C@H](C)O1 | 5.6µM | ? | . | . | . | .
Cc1ccc(Nc2c(-c3ccc(C)s3)nc3cccc(C)n23)cc1 | / | / | . | / | / | /
COc1ccc(CCC(=O)N2CCN(C3CCCCC3)CC2)cc1 | . | . | . | . | . | .

Screening results (PubChem BioAssay)
